Tau fluor cs = counter-screen for tau fibril formation inhibitors; tau K18 P301L Alexa594 fluorescence, heparin fibrillization; Potency, µM (highest dose often 57.7 µM), for the others: at the top dose activity change, negative = decrease; 280,000 tested, 0.93% active; AID 1463; further: nearly all actives have a fitted effect of over 55% in size
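Human K18 P301L tau (15 uM unlabeled plus 0.24 uM Alexa 594-labeled, final) in 100 mM sodium acetate pH 7 was mixed with compound and 20 uM heparin and incubated 6 hr at 37 C.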
TexasRed fluor = counter-screen for TRb-SRC2 inhibitors: fluorescence interference. TRb/SRC2 Texas Red total fluorescence interference. AID 1479. 280,000 tested, 0.29% active. Potency, µM (doses to about 106 µM), without a hit: at the highest dose fluorescence change, negative = quenching; active means well fitted curve in either direction with a large enough effect; inconclusive means small, poorly fitted or top-dose-only effect
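Human TRβ ligand-binding domain (0.6 uM) and Texas Red SRC2 peptide (20 nM) in Tris buffer with 1 uM T3 and 5% DMSO were incubated with pinned compound for 5 hr at ambient temperature. Total fluorescence was computed as S + 2P (555/632 nm).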
Tau fibril FP = tau fibrillization inhibition (FP). P10636. K18 P301L tau heparin fibrillization, Alexa594 FP, 6 h. Potency, µM (top dose mostly 57.7 µM), without a hit: at the highest dose activity, negative = inhibition, hits mostly inhibitors. 280,000 tested, 0.39% active; further: nearly all actives have a fitted effect of over 55% in size
Target sequence (P10636 561-689 P618L limits assumed): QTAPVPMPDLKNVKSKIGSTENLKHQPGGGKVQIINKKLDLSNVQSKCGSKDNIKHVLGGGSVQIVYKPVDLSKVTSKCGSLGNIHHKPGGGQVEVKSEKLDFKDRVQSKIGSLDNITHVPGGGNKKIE
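K18 P301L tau (15 uM unlabeled/0.24 uM Alexa 594-labeled, final) + compound + heparin 20 uM final; 100 mM NaOAc pH 7; 6 hr 37 C; ThT 30 uM final added, 1 hr RT; FP ex 555/em 632 nm.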
TRb SRC2 PPI = TRbeta-SRC2 interaction inhibition. P10828. TRbeta-SRC2 peptide binding, fluorescence polarization; receptor liganded with 1 µM T3. Potency, µM (doses to about 106 µM), without a hit: at the highest dose activity change, negative = inhibition, actives largely listed as inhibitors. 280,000 tested, 0.065% active. AID 1469;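 further: plate controls were bound peptide for no effect and peptide without receptor for full effect; nearly all actives have a fitted effect of over 50% in size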
Target sequence (P10828 whole entry, looked up): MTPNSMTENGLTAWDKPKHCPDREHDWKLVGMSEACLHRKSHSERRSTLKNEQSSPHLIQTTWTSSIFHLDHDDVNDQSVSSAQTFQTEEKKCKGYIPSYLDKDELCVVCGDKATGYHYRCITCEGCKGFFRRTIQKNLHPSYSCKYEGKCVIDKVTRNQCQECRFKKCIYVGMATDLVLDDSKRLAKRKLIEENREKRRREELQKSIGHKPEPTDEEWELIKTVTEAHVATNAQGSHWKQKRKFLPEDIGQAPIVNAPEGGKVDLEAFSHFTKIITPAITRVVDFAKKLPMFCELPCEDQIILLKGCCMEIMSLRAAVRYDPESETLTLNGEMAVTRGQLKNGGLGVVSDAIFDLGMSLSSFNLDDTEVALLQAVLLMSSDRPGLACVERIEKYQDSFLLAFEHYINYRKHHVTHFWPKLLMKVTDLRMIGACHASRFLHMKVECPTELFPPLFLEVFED
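Quantitative HTS by FP: 0.6 uM TRb LBD, 20 nM labeled SRC2 20-mer, 1 uM T3, 5% DMSO; 5 hr ambient incubation; % activity per concentration and potencies from concentration series.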
Tau ThT inhib = tau fibrillization inhibition (ThT binding); recombinant tau K18 P301L (four-repeat tau fragment), heparin-induced fibrillization, ThT fluorescence; Potency, µM (top dose mostly 57.4 µM), without a hit: top-dose activity, negative = inhibition, most hits filed as inhibitors; 270,000 tested, 2.1% active; further: nearly all actives have a fitted effect of over 55% in size
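In this qHTS, human K18 P301L tau is incubated with compound and heparin for 6 hr at 37 C, and Thioflavin T fluorescence then reports fibril load.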
* marks the source's active call; other numbers are inactive results; ? = inconclusive; . = no result shown; ! = repeats disagree; [ ] = remark or other dose. Compounds with a hit are over-represented: about 3.1% of the library has one in this group of screens. Unless noted, the call rests on the fitted dose curve; in most records, active means well fitted curve in the direction sought with a large enough effect; inconclusive means small, poorly fitted or top-dose-only effect, or another doubt; inactive means no such curve, though single readings can be large; an effect the other way counts as inactive or inconclusive. Unless noted, on the % scale 0 is the no-effect control and ±100 the full control effect; potency means the concentration at half of the fitted maximal effect.

SMILES | Tau fluor cs | TexasRed fluor | Tau fibril FP | TRb SRC2 PPI | Tau ThT inhib
CN1C(=O)C(Cc2c[nH]c3ccccc23)C(=O)N(C)C1=O | -28.2% | -7.2% | ? | -1.7% | 22.4µM*
CCN(CCCl)Cc1ccccc1Br | 0.1% | -3.6% | 8.1% | -4.2% | -17.3%
COC(=O)c1ccccc1S(=O)(=O)NC(=O)N(C)c1nc(C)nc(OC)n1 | . | -1.3%[201 µM] | . | 1.8%[201 µM] | .
CCN1C(=O)C(=Cc2ccc(C)s2)C(=O)N(CC)C1=S | -28.6% | -1.9% | ? | -5.3% | 14.1µM*
c1ccc2c(c1)[nH]c1cnccc12 | -10.6% | -3.0% | 2.1% | -3.4% | 4.0%
O=C/C(Cl)=C(/Cl)C(=O)O | . | 1.3%[201 µM] | . | -4.1%[201 µM] | .
CCCCCOc1ccc(C)cc1CN(CCCl)CCCl | -10.8% | -1.4% | 0.9% | 31.6µM* | ?
CC1=NN(c2ccccc2)C(=O)C1/C=C1\C(=O)NC(=O)N(c2ccc(C)c(C)c2)C1=O (stereo not drawn) | -23.4% | -1.2% | 3.3% | -4.1% | 11.2µM*
C=CCc1cc(C=C2C(=O)NC(=O)NC2=O)cc(OC)c1OCc1ccc(C(=O)O)cc1 | -14.7% | -3.4% | ? | -8.1% | ?
CC/C(=N\Nc1cccc2ccccc12)c1c(O)[nH]c(=O)[nH]c1=O | ? | -2.2% | ? | 1.0% | 28.2µM*
CC(C)Oc1ccc(C2C(C#N)=C(N)Oc3c2c(=O)oc2ccccc32)cc1 (stereo not drawn) | ? | -6.6% | ? | -3.4% | -10.9%
CCc1ccc(OCC(=O)N2CCN(CCc3ccncc3)CC2)cc1 | -6.8% | 708µM*[quencher] | 4.9% | -15.8% | -9.6%
Cc1cccc(-n2c(O)c(/C=C3/C(c4ccccc4)=Nc4ccccc43)c(=O)[nH]c2=O)c1 | -19.3% | -1.1% | 1.2% | -5.5% | ?
N#Cc1cc(I)c(O)c(I)c1 | . | -5.0%[201 µM] | . | 9.0%[201 µM] | .
COP(=O)(OC)Oc1ccc([N+](=O)[O-])cc1 | . | -4.3%[201 µM] | . | -2.1%[201 µM] | .
Cc1ccc(-n2c(O)c(/C=C3/C(c4ccccc4)=Nc4ccccc43)c(=O)[nH]c2=O)cc1 | ? | -9.2% | ? | -0.1% | 12.6µM*
CC(=O)OC1CC(OC(C)=O)[C@]2(C)C(CC(OC(C)=O)[C@]3(C)C2CC[C@@]2(C)C(c4ccoc4)C[C@H]4O[C@]432)C1(C)C (stereo partly drawn) | -12.6% | -2.8% | -7.4% | -7.0% | -1.5%
O=C(Nc1ccc(OC(F)(F)F)cc1)Oc1ccccc1N1CCCCC1 | -23.6% | -0.5% | ? | -9.4% | .
CC(C)=CC1[C@H](C(=O)OCc2cccc(Oc3ccccc3)c2)C1(C)C (stereo partly drawn) | . | 1.8%[201 µM] | . | 7.6%[201 µM] | .
CCOc1ccccc1N=C1SCCCN1C | 3.2% | -2.8% | -4.5% | 2.7% | 5.1%
ClC1=C(Cl)C(Cl)=C(Cl)C1=C/C=C/c1ccccc1 | 14.1µM*[quencher] | -19.2% | ? | 8.3% | 11.2µM*
O=S1(=O)N(CCN2CC=C(c3c[nH]c4cc(F)ccc34)CC2)c2cccc3c2N1CCC3 | 8.91µM*[quencher] | ? | 11.6% | 2.7% | ?
CN(C)c1ccc(NC(=O)Oc2ccccc2)cc1 | ? | ? | ? | 44.7µM* | 14.1µM*
O=C1NC(=S)NC(=O)C1=Cc1cccc2cc3ccccc3cc12 | 15.8µM*[quencher] | -4.9% | -16.5% | -8.9% | 11.2µM*
CN1C(=O)NC(=O)/C(=C\c2ccc([N+](=O)[O-])o2)C1=O | -20.9% | 14.1% | ? | 3.1% | 28.2µM*
SMILES | Tau fluor cs | TexasRed fluor | Tau fibril FP | TRb SRC2 PPI | Tau ThT inhib
FC(F)C(F)(F)OCC(Cn1cncn1)c1ccc(Cl)cc1Cl (stereo not drawn) | . | -1.3%[201 µM] | . | -1.5%[201 µM] | .
O=C1NC(=O)C(=C/C=C/c2coc3ccc(Br)cc3c2=O)C(=O)N1 | -19.6% | 25.1µM*[fluorescent] | ? | ? | 7.94µM*
O=c1[nH]c(=S)n(C2CC2)c(O)c1/C=N/Nc1cccc2ccccc12 | ? | -1.3% | ? | -1.3% | 11.2µM*
CC(N=Cc1c(O)n(C2CC2)c(=S)[nH]c1=O)c1ccccc1 (stereo not drawn) | -15.8% | 2.6% | -7.5% | 0.4% | -7.9%
O=C(O)c1ccc2c(c1)C1C(Cl)C(Sc3ccccc3[N+](=O)[O-])CC1C(c1cccc([N+](=O)[O-])c1)N2 (stereo not drawn) | -24.9% | -5.3% | -2.2% | -3.8% | ?
CCCN(CC)CC1COC2(CCC(C(C)(C)C)CC2)O1 (stereo not drawn) | . | 0.4%[201 µM] | . | 2.3%[201 µM] | .
Cc1c(C)n(O)c2ccc3nonc3c12 | -28.6% | -0.5% | ? | 4.2% | 31.6µM*
Cc1ccccc1-n1c(O)c(/C=C2/C(c3ccccc3)=Nc3ccccc32)c(=O)[nH]c1=O | 4.5% | 31.6µM*[quencher] | 0.0% | ? | 4.4%
O=c1[nH]c(=S)[nH]c(O)c1N=Nc1cc2c(cc1[N+](=O)[O-])OCO2 | -20.0% | 0.3% | 2.3% | 5.1% | 12.6µM*
CC(C)[C@]1(NC(=O)[C@@H]2C=C3c4cccc5[nH]cc(c45)C[C@H]3N(C)C2)O[C@@]2(O)C3CCCN3C(=O)[C@H](Cc3ccccc3)N2C1=O (stereo partly drawn) | -29.2% | 13.2% | -12.2% | -1.0% | ?
O=c1[nH]c(=O)n(CCC2=CCCCC2)c(O)c1/C=N/Nc1cccc2ccccc12 | ? | 11.5% | ? | 10.3% | 17.8µM*
O=C(O)c1c(Cl)ccc2cc(Cl)cnc12 | . | -6.9%[201 µM] | . | -2.1%[201 µM] | .
Oc1ccc(/C=N/NP(=S)(c2ccccc2)c2ccccc2)cc1 | 12.6µM*[quencher] | -1.2% | ? | -22.8% | ?
CC1=NN(c2ccccc2)C(=O)C1/C=C1/C(=O)NC(=O)N(c2cc(C)cc(C)c2)C1=O (stereo not drawn) | -26.5% | -1.7% | -12.3% | 3.4% | 11.2µM*
O=CC(Cl)P(=O)(N1CCCCC1)N1CCCCC1 (stereo not drawn) | -17.9% | -0.6% | -5.9% | -0.5% | ?
COc1cc(/C=N/NP(=S)(c2ccccc2)c2ccccc2)ccc1O | 14.1µM*[quencher] | 0.0% | 11.3% | 3.7% | ?
Cc1cc2c(C(C)C)c(O)c(O)c(C=O)c2c(O)c1-c1c(C)cc2c(C(C)C)c(O)c(O)c(C=O)c2c1O | 15.8µM*[quencher] | 25.1µM*![quencher] | 35.5µM* | ? | 28.2µM*
O=C1NC(=O)C(=Cc2ccccc2Oc2ccc(F)cc2)C(=O)N1 | -3.7% | 0.8% | 3.3% | 0.5% | ?
O=C(Nc1ccc(Br)cc1)c1cc(Br)cc(Br)c1O | ? | -17.8% | 13.0% | 20.6% | 12.6µM*
CCS(=O)(=O)c1cccnc1S(=O)(=O)NC(=O)Nc1nc(OC)cc(OC)n1 | . | -4.1%[201 µM] | . | -0.3%[201 µM] | .
O=C(OC1Cc2c(O)cc(O)cc2OC1c1cc(O)c(O)c(O)c1)c1cc(O)c(O)c(O)c1 (stereo not drawn) | 6.31µM*[quencher] | -9.3% | 17.8µM* | 5.1% | 6.31µM*
CC(=O)O[C@@H]1C[C@@]2(C)C(c3ccoc3)C[C@H]3O[C@]32[C@]2(C)C(=O)C(O)=C3C(C)(C)C(=O)C=C[C@]3(C)C12 (stereo partly drawn) | -8.5% | -0.5% | ? | -6.4% | 25.1µM*
Oc1c(Cl)cc(Cl)cc1Cl | . | -2.6%[201 µM] | . | -0.6%[201 µM] | .
Cc1cccc(N2C(=O)NC(=O)/C(=C\c3ccc4c(c3)CCCN4Cc3ccccc3)C2=O)c1 | -15.0% | 10.2% | -14.3% | 12.3% | ?
CCCN1CCc2cccc3c2C1Cc1ccc(O)c(O)c1-3 (stereo not drawn) | 17.8µM*[quencher] | -6.7% | 31.6µM* | 2.3% | 14.1µM*
CCOc1cccc(=NC2CCCCC2)c2c(C)n(C)c(C)c12 | -4.5% | 3.1% | 0.4% | -2.6% | 12.6µM*
